Screening results deposited in PubChem by National Center for Advancing Translational Sciences (NCATS).
PTHR1 ag: agonists of human PTHR1 parathyroid hormone receptor; Q03431; HEK293 GP2 PTHR1 cells, GloSensor cAMP luminescence, 1 h; Potency, µM (series often up to 115 µM), hits mostly activators; hit rate 0.075% among 410,000; AID 743266; further: nearly all actives have a fitted effect of over 55% in size
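HEK-293-derived GP2 cells expressing PTHR1 and a GloSensor cAMP reporter, 3,000/well, plated overnight, given luciferin plus IBMX (each 0.5 mM as added) for 1 h at 37 °C, then compound for 1 h at 37 °C. Luminescence was read after 15 min at room temperature.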
D3 antag: antagonists of human D3 dopamine receptor | D3R cells, DiscoveRx beta-arrestin luminescence, antagonist mode; hits give low values | hit rate 2.5% among 360,000 | P35462 | AID 652054 | max response, negative = inhibition, %; in the data active means max response below about -50%; inconclusive means no clear call, values can overlap the other calls
Target sequence (P35462 whole entry, looked up): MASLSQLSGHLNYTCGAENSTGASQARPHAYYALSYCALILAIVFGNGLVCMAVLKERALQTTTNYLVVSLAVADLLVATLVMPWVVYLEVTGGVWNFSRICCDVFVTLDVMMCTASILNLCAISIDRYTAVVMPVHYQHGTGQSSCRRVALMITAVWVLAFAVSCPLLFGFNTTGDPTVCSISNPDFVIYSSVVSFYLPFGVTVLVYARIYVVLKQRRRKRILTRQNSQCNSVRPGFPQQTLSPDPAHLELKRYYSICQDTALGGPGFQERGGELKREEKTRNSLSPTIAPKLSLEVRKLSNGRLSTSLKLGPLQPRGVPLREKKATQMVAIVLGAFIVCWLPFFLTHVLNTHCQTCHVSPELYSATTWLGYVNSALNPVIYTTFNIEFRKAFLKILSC
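Cells plated overnight at 1500 cells/well, then exposed to library compounds with dopamine controls for 90 minutes at 37 degrees C. DiscoveRx reagent added for 30–60 minutes at room temperature; luminescence read, quantitative HTS format.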
BRCA1 expr up: activators of BRCA1 expression; MCF7-BRCA1-FFLuc reporter, luminescence, 48 h; response scale: scaled: vehicle 0%, 10 µM genistein 100%; Potency, µM (series often up to 46.1 µM), usual class: activators; hit rate 1.1% among 380,000; AID 624202; further: nearly all actives have a fitted effect of over 80% in size
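MCF7-BRCA1-FFLuc, 2000 cells/well; 2 h attach, 37 °C/5% CO2; compound 48 h; luciferase substrate 15 min; luminescence end-point. Norm. to genistein 10 microM max activation and DMSO; concentration-response curves fitted.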
RGS4 inh: human RGS4 inhibition | hit rate 0.039% among 390,000 | Potency, µM (highest dose often 114 µM), hits mostly inhibitors | Transcreener GDP fluorescence polarization, RGS4-accelerated GTP hydrolysis | P49798; further: nearly all actives have a fitted effect of over 75% in size
Target sequence (P49798 whole entry, looked up): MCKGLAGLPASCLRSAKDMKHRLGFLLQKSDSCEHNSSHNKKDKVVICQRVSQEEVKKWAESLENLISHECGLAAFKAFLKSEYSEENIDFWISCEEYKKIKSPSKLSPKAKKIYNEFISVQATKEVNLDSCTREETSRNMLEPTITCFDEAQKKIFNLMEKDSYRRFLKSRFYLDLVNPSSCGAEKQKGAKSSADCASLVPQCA
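MLSMR compounds (23 nl, pin-transferred) preincubated 10 min at room temperature with a 500nM (2x) first reagent, then RGS4 at 900nM (2x) plus Transcreener GDP mix added; fluorescence polarization (620/688 nm) read before and after 90 min at 30 °C.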
D3 ag: D3 dopamine receptor (human) agonism. D3R DiscoveRx beta-arrestin cells, luminescence, 90 min. max activation, %. hit rate 0.58% among 410,000. P35462; in the data active means max activation above about 30%
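Cells at 1500/well, incubated overnight, then treated with pinned compounds (dopamine as control) for 90 min at 37 degrees C. DiscoveRx reagent added for 30 - 60 minutes at room temperature; luminescence read.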
B2AR arrestin: recruits beta-arrestin to the human beta2-adrenergic receptor. beta-arrestin recruitment to beta2AR, cell-based reporter. Potency, µM (doses to about 46.1 µM), most hits filed as activators. hit rate 0.02% among 330,000. AID 492947; further: nearly all actives have a fitted effect of over 65% in size
A number is an active result; ! = not active in a repeat; [ ] = another dose, or the depositor's remark. Sampled rows, rich in hits. Any-hit rate of the full collection: about 3.7%. Unless noted, the call rests on the fitted dose curve; in most records, active means well fitted curve in the direction sought with a large enough effect; inconclusive means small, poorly fitted or top-dose-only effect, or another doubt; inactive means no such curve, though single readings can be large; an effect the other way counts as inactive or inconclusive.

What do the screens show for `CC(=O)NCCc1nc2cc(NS(=O)(=O)c3ccccc3)ccc2n1C`?
PTHR1 ag: inactive; D3 antag: inactive; BRCA1 expr up: inactive; RGS4 inh: inactive; D3 ag: inactive; B2AR arrestin: inactive

How did CC(=O)NCCN=C(C)c1sc2ccccc2c1O do in these assays?
PTHR1 ag: inactive; D3 antag: inactive; BRCA1 expr up: 13µM; RGS4 inh: inconclusive; D3 ag: inactive; B2AR arrestin: inactive

How did O=[N+]([O-])c1ccc(O/N=[N+](\[O-])N2CCN(c3ccccc3)CC2)c([N+](=O)[O-])c1 do in these assays?
BRCA1 expr up: inactive

Results for COc1cc(-c2nc(-c3ccccn3)no2)cc(OC)c1OC ?
PTHR1 ag: inactive; D3 antag: inactive; BRCA1 expr up: 7.94µM; RGS4 inh: inactive; D3 ag: inactive; B2AR arrestin: inactive

Results for CCOc1ccc(CNC2CCCc3ccccc32)cc1 (stereo not drawn) ?
PTHR1 ag: inactive; D3 antag: -50.5; BRCA1 expr up: inactive; RGS4 inh: inactive; D3 ag: inactive; B2AR arrestin: inactive

What do the screens show for `CCc1ccc(NC(=O)CC(c2ccc(C)cc2)N2Cc3ccccc3C2=O)cc1` (stereo not drawn)?
PTHR1 ag: inactive; BRCA1 expr up: inactive; RGS4 inh: inactive; D3 ag: inactive

Results for S=c1[nH]nc(-c2cccnc2)n1/N=C/c1ccco1 ?
PTHR1 ag: inactive; D3 antag: -50; BRCA1 expr up: inactive; RGS4 inh: inactive; D3 ag: inactive; B2AR arrestin: inactive

What do the screens show for `Cc1cccc2c1-c1sc(C(=O)NCCCN3CCC(C)CC3)cc1CO2`?
PTHR1 ag: inactive; D3 antag: -95; BRCA1 expr up: inactive; RGS4 inh: inactive; D3 ag: inactive; B2AR arrestin: inactive

Results for Cn1c(=O)n(C)c2cc(N3CCOCC3)c(NC(=O)c3ccc(C(C)(C)C)cc3)cc21 ?
PTHR1 ag: inactive; RGS4 inh: inactive; D3 ag: inactive

What do the screens show for `CCOc1ccc(-n2c(=O)cc(N3CCN(c4ccc(F)cc4)CC3)[nH]c2=O)cc1`?
PTHR1 ag: inactive; D3 antag: -114.4; BRCA1 expr up: inactive; RGS4 inh: inactive; D3 ag: inactive; B2AR arrestin: inactive

What do the screens show for `O=C(CSC1=NCCN1)Nc1cccc(C(F)(F)F)c1`?
PTHR1 ag: inactive; D3 antag: -65; BRCA1 expr up: inactive; RGS4 inh: inactive; D3 ag: inactive; B2AR arrestin: inactive

What do the screens show for `Cc1ccc2c(c1)c(N=Nc1cccc(C(=O)O)c1)c(O)n2C`?
PTHR1 ag: inactive; D3 antag: inconclusive; BRCA1 expr up: inactive; RGS4 inh: inactive; D3 ag: inactive; B2AR arrestin: inactive

Results for O=S(=O)(Cc1ccccc1)N1CCC(N2CCN(c3ccccc3)CC2)CC1 ?
PTHR1 ag: inactive; D3 antag: inconclusive; BRCA1 expr up: inactive; RGS4 inh: inactive; D3 ag: 68.5; B2AR arrestin: inactive

Results for COc1ccccc1N1CCN(C2CCN(C3CCC(c4ccccc4)CC3)CC2)CC1 (stereo not drawn) ?
B2AR arrestin: inactive

What do the screens show for `NS(=O)(=O)c1ccc(NC(=O)CN(C(=O)C(F)(F)F)C2CCCC2)cc1`?
PTHR1 ag: inactive; D3 antag: inactive; BRCA1 expr up: inactive; D3 ag: inactive

How did O=C(C1CCN(c2ncnc3c2nc2n3CCCCC2)CC1)N1CCN(c2ccc(F)cc2)CC1 do in these assays?
PTHR1 ag: inactive; D3 antag: inactive; BRCA1 expr up: inactive; RGS4 inh: inactive; D3 ag: 48!; B2AR arrestin: inactive

Results for CCOC(=O)C1(CCOc2ccccc2)CCN(Cc2cccc(-n3cccn3)c2)CC1 ?
PTHR1 ag: inactive; D3 antag: -60; BRCA1 expr up: inactive; RGS4 inh: inactive; D3 ag: inactive; B2AR arrestin: inactive

Results for COc1ccc(-c2csc(NC(C)=O)n2)cc1OC ?
PTHR1 ag: inactive; D3 antag: inactive; BRCA1 expr up: inactive; RGS4 inh: inconclusive; D3 ag: inactive; B2AR arrestin: inactive

Results for OC(COc1ccc(Cl)c2ccccc12)CN1CCN(c2ccccn2)CC1 (stereo not drawn) ?
PTHR1 ag: inactive; D3 antag: inactive; BRCA1 expr up: inactive; RGS4 inh: inactive; D3 ag: 72; B2AR arrestin: inactive

Results for O=C(NC(=S)NCc1ccccc1)c1ccccc1F ?
PTHR1 ag: inactive; D3 antag: inactive; BRCA1 expr up: inactive[1.84 µM]; RGS4 inh: inactive; D3 ag: inactive; B2AR arrestin: inactive

What do the screens show for `COc1ccc(C=C2CS(=O)(=O)CC(=Cc3ccc(OC)cc3)C2=O)cc1`?
PTHR1 ag: inactive; D3 antag: -63.7; BRCA1 expr up: inactive; D3 ag: inactive

How did C/C=C(\C)CN1CCN(c2ccccc2)CC1 do in these assays?
PTHR1 ag: inactive; D3 antag: -71; BRCA1 expr up: inactive; RGS4 inh: inactive; D3 ag: inactive; B2AR arrestin: inactive

How did O=c1c2c(-c3ccc(Cl)cc3)csc2ncn1/N=C/c1cccc([N+](=O)[O-])c1O do in these assays?
PTHR1 ag: inactive; D3 antag: -60.8; BRCA1 expr up: inactive; RGS4 inh: inactive; D3 ag: inactive; B2AR arrestin: inactive

How did O=c1c2c3c(sc2nnn1CCCCOc1ccc(Cl)cc1)CCCC3 do in these assays?
PTHR1 ag: inactive; RGS4 inh: inactive; D3 ag: inactive

What do the screens show for `OC(COc1ccc2c(c1)OCO2)CN1CCCCC1` (stereo not drawn)?
PTHR1 ag: inactive; D3 antag: inactive; BRCA1 expr up: inactive; RGS4 inh: inactive; D3 ag: inactive; B2AR arrestin: inactive

Results for O=C1c2cccnc2C(=O)N1Cc1ccc(S(=O)(=O)N2CCOc3ccc(Cl)cc32)cc1 ?
PTHR1 ag: inactive; D3 antag: inactive; BRCA1 expr up: inactive; RGS4 inh: inactive[11.4 µM]; D3 ag: inactive; B2AR arrestin: inactive

What do the screens show for `CCOC(=O)c1c(C)n(-c2ccccc2)c2ccc(OC(=O)c3ccccc3NC(=O)C(C)(C)C)cc12`?
PTHR1 ag: inactive; RGS4 inh: inactive; D3 ag: inactive

Results for CCNC(=S)NNC(=O)c1cc(-c2cccc(C)c2)nc2ccccc12 ?
PTHR1 ag: inactive; D3 antag: inactive; BRCA1 expr up: 4.5µM; RGS4 inh: inactive; D3 ag: inactive; B2AR arrestin: inactive

Results for N#CC1=C(N)OC2=C(C(=O)CCC2)C1c1ccc(OC(=O)N2CCOCC2)cc1 (stereo not drawn) ?
PTHR1 ag: inactive; D3 antag: -80; BRCA1 expr up: inactive; RGS4 inh: inactive; D3 ag: inactive; B2AR arrestin: inactive
